In PubChem BioAssay AID590 (National Center for Advancing Translational Sciences (NCATS), 2007):
The whole screen tested about 59,000 compounds, of which about 6,500 (11%) were called active. About 15% were inconclusive and are not listed. The sample holds actives, similar compounds and a random draw of the others, so the mix is not that of the screen. Cut-off read from the data, not from the text of the source: active = max dye-equivalent concentration above about 10 nM; inconclusive = mostly about 1.1 nM to 9.6 nM; inactive = weaker than that.

Test: qHTS Assay for Spectroscopic Profiling in A350 Spectral Region
Conditions: Compound autofluorescence, 340/450 nm, Alexa 350 dye-equivalents; stronger effect = higher value

Max dye-equivalent concentration, inactive:
O=C(NCc1cn2ccsc2n1)Nc1cccc(Cl)c1, O=C(CN1CCN(c2ccc(F)cc2)CC1)Nc1cccc(C(F)(F)F)c1, CN(C)c1ccc(NC(=O)c2ccncc2)c2ccccc12, Cc1cc(C)c(C(=O)CN2C(=O)CCC2=O)cc1C, O=C(c1ccccc1-c1ccccc1)N1CCOCC1, COc1ccc(NC(=O)CN(C)S(=O)(=O)c2ccccc2)cc1OC, O=C(CSc1nc2ccccc2o1)N1CCN(c2ccccc2)CC1, CCCCCOC(=O)C1=C(C)Nc2nnnn2C1c1ccc(OC)c(OC)c1OC (stereo unspecified), O=S(=O)(NCCOc1cccc2cccnc12)c1ccc(F)cc1, O=C(CSc1nnc(-c2ccccc2)o1)N1CCOCC1, CCOc1cc(CO)ccc1OCC(=O)N1CCCCC1, CCOC(=O)CSc1nnc(CNc2ccc(F)cc2)o1, O=S(=O)(c1cccs1)N1CCN(Cc2ccccc2)CC1, Cc1[nH]c2ccccc2c1C(=O)CSCC(=O)O, O=C(CCCN1C(=O)CCC1=O)Nc1ccc(Cl)c(C(F)(F)F)c1, Cn1c(=O)n(C)c2cc(C(=O)Nc3ccc4c(c3)OCO4)ccc21, Cc1nnc(N(Cc2ccco2)C(=O)c2ccno2)s1, CS(=O)(=O)Nc1cccc(-c2cncnc2Nc2ccccc2)c1, Oc1cc2c(cc1O)CN(C(=S)NCCc1ccc(Cl)cc1)CCC2, COc1ccc(Cn2c(=O)sc3ccccc32)cc1OC, C[C@@H](N)[C@@H](C)Cc1ccccc1, O=C(CSc1nnc(-c2ccccn2)n1-c1ccccc1)Nc1ccc2c(c1)OCO2, CCCCOc1ccc(Cl)cc1CSc1nncn1N, C=C(Br)Cn1c(CCCC)nc2ccccc21, COc1cccc(Cn2c(=O)cnc3cncnc32)c1, O=C(Nc1cccc(F)c1)N1CCC2(CC1)CCN(S(=O)(=O)c1ccccc1)CC2, Cc1nnc(C)n1/N=C/c1ccc(C(C)C)cc1, O=C1C=C(NCCNc2c(F)c(F)c(CO)c(F)c2F)CCC1, CCOC(=O)CSc1nnc(-c2ccncc2)o1, O=S(=O)(NCc1ccccc1Cl)c1cnc[nH]1, Cc1cccc2cc(CN(Cc3cccs3)C(c3nnnn3C3CCCC3)C(C)C)c(=O)[nH]c12 (stereo unspecified), COc1ccccc1N1CCN(C(=O)c2cc(-c3ccc(Cl)c(Cl)c3)on2)CC1, COCCCNC(=O)CCc1nc2cccnc2n1Cc1ccc(OC)cc1, COc1ccc(-c2cn3ccsc3n2)cc1, C=CCn1c(SCC(=O)Nc2nc3ccccc3s2)nnc1-c1ccccc1O, O=C(c1cc(C(F)(F)F)cc(C(F)(F)F)c1)N1CCC2(CC1)CN(c1ccncc1)C2, COC(=O)c1c(NC(=O)CSc2nc3c(c(=O)n(C)c(=O)n3C)n2C(C)C)sc(C)c1C, O=C(Nc1cccc(OCC(=O)N2CCOCC2)c1)C1CCCCC1, COc1ccccc1N1CCN(C(=O)Cn2nnc(-c3cccs3)n2)CC1, COC(=O)c1sc(NC(=O)c2ccc(OC)cc2OC)nc1C, O=C(Nc1ccccc1F)c1cc(S(=O)(=O)N2CCCCC2)cs1, CC(C)C(c1nnnn1C1CCCC1)N1CCN(c2ccccc2F)CC1 (stereo unspecified), Nc1nc(N)c2[nH]c(CNc3ccc(C(=O)O)cc3)nc2n1, CCSc1nc(=S)n(CC)c(C)c1C(C)=O, CCOC(=O)Cn1c2c(c(-c3ccccc3OC)cc1=O)CCCC2, CC(=O)c1nc(N2C(=O)C3CC=C(C)CC3C2=O)sc1C (stereo unspecified), O=C(c1csnn1)N1CCC[C@@]2(CCN(Cc3nccs3)C2)C1, Cc1ccc(Oc2ccc(N)cc2)cc1, CCc1c(C)nc(N2CCN(Cc3ccccc3)CC2)[nH]c1=O, O=C(CSc1nnc(-c2cccs2)n1Cc1ccco1)c1ccc2c(c1)OCO2, CC(=O)/C(=N\N=C(N)N)c1ccccc1, CCCNS(=O)(=O)c1ccc(CCC(=O)NCc2cccnc2)cc1, COc1ccc(N2CCN(C3CC(=O)N(c4ccc5c(c4)OCCO5)C3=O)CC2)cc1 (stereo unspecified), CC1CCN(Cc2nc3c(c(=O)n(C)c(=O)n3C)n2CCc2ccccc2)CC1, COc1ccc(OC)c(CNC(=O)C2CCCN(c3nc4ccccc4o3)C2)c1 (stereo unspecified), CC(=O)N1CCC2(CCCN(Cc3ccccc3)C2)CC1, COc1cccc(Cn2c(=O)c(-c3cc(F)cc(F)c3)nc3cnc(OC)nc32)c1, CCC(=O)Nc1sc(C(=O)N2CCCCC2)c(C)c1C#N, COc1ccc(OCC(=O)OCCN(C)C)cc1, COc1ccc(OC)c(C(c2nnnn2C(C)(C)C)N2CCc3ccccc3C2)c1 (stereo unspecified), O=C(Nc1ccccc1)c1cccnc1Nc1ccccc1, Nc1ccc2c3c(cccc13)C(=O)NC2=O, COC(=O)c1[nH]c2ccccc2c1NC(=O)CN1CCCc2ccccc21, CCCC1C(c2ccccc2)C(C#N)(C#N)C2(C#N)CC1(N)NC2=O (stereo unspecified), COc1ccccc1C(=O)NCCn1cc(SCC(=O)NCc2ccco2)c2ccccc21, COC(=O)C1=C(C)NC(=O)NC1/C=C/c1ccccc1 (stereo unspecified), Cc1cc(-n2nc(C)cc2C)n2ncc(-c3ccccc3)c2n1, CCc1nnc(NC(=O)CSc2nnc(Cc3ccccc3)n2-c2ccc(OC)cc2)s1, CCC(CC)C(=O)Nc1cccc(C(=O)N2CCCC2)c1, COc1ccc(CNc2ncncc2-c2ccccc2C)c(OC)c1, O=C(Nc1nc2ccc(S(=O)(=O)N3CCCC3)cc2s1)C1CCCO1 (stereo unspecified), COc1ccc(C2OC(=O)CC2C(=O)NC(C)C)cc1 (stereo unspecified), c1ccc2[nH]c(NCCN3CCOCC3)nc2c1, CN1CCN(CC(=O)C23CC4CC(CC(C4)C2)C3)CC1, Cn1cc(-c2nc3cnc(N4CCNCC4)nc3n(CCC#N)c2=O)c2ccccc21, Cn1c(=O)c2c(nc(N3CCCCCC3)n2CC(=O)c2ccc(Br)cc2)n(C)c1=O, O=C(O)[C@H](CCc1ccccn1)c1ccccc1, CCOC(=O)N1CCN(CC(=O)n2c(C)c(C)c3ccccc32)CC1, O=C(NC1CCCCC1)n1c(=O)oc2cc(S(=O)(=O)N3CCCCC3)ccc21, CCc1nc(C)cn1S(=O)(=O)c1cc(OC)c(C)cc1C, CCc1ccc(-c2nnn(Cc3nc4ccccc4s3)n2)cc1, O=C(c1ccncc1)N1CCC2(CCN(Cc3cc(C(F)(F)F)cc(C(F)(F)F)c3)CC2)CC1, C=CCC(NCCCO)c1cccc(OC)c1OC (stereo unspecified), COCC(=O)N1CCC2(CCCN(c3ccccc3)C2)CC1, CS(=O)(=O)N(C(=O)NC(=O)NC1CCS(=O)(=O)C1)C1CCCCC1 (stereo unspecified), COC(=O)c1ccccc1NC(=O)c1cncc(Br)c1, CCCCC(=O)Nc1cc(C)c2c(=O)oc3ccccc3c2n1, COc1cccc(Cn2c(=O)c(-c3ccccc3)nc3cnc(OC)nc32)c1

Max dye-equivalent concentration, active:
CS(=O)(=O)N(CC(=O)NCc1ccco1)c1ccc2c(c1)OCO2 29 nM, COc1ccc2nc(NC3=NCN(CC4CCCO4)CN3)nc(C)c2c1 (stereo unspecified) 82 nM, COCCn1c(=O)c(-c2ccc(OC)cc2)nc2cnc(Oc3cccc(Cl)c3)nc21 13 nM, COc1ccc(-c2c3c(=O)n(C)c(=O)n(C)c3cn2-c2cccc(OC)c2)cc1 14 nM, CCn1nc(NC(=O)c2ccco2)c2cc3ccc(C)cc3nc21 86 nM, CCOC(=O)c1cc(-c2ccc(Cl)s2)nc2c1c(C)nn2C 240 nM, O=C(NCc1ccccn1)c1cc2ccccc2oc1=O 21 nM, Cn1c(=S)c2[nH]c(SCCCc3ccccc3)nc2n(C)c1=O 12 nM, CCN(CC)CCN1C(=O)C(=O)/C(=C(/O)c2ccc(OC)c(OC)c2)C1c1ccccn1 (stereo unspecified) 42 nM, CCOC(=O)c1[nH]c2ccc(OC)cc2c1NC(=O)N1CCOCC1 44 nM, COc1ccc(-c2nc3cnc(OC)nc3n(Cc3ccc(F)cc3)c2=O)cc1 12 nM, COc1cc(-c2nn3c(-c4cccc(C)c4)nnc3s2)cc(OC)c1OC 2600 nM, COc1ccc(S(=O)(=O)N2CCOCC2)cc1C(=O)Nc1nc2ccccc2s1 26 nM, COc1ccc(-c2ccc(-c3noc(-c4ccncc4)n3)c(OC)n2)cc1 24 nM, CCOc1cc(-c2nc3cc(C)ccn3c2NCC2CCCO2)ccc1O (stereo unspecified) 78 nM, COc1ccc(S(=O)(=O)N2CCN(C(=O)c3cccs3)CC2)cc1OC 3700 nM, O=C(CSC1=Nc2ccccc2C2=NC(c3ccccc3)C(=O)N12)NCC1CCCO1 (stereo unspecified) 590 nM, Cc1ccc2nc(NCCCNC(=O)c3cnccn3)c(C#N)cc2c1 220 nM, CCc1c(C)sc(NC(=O)c2ccc(Br)o2)c1C(=O)OC 190 nM, O=C(NC1CCCCC1)c1ccc2c(=O)n(CC3CCCO3)c(=O)[nH]c2c1 (stereo unspecified) 15 nM, CN(C)CCCn1c(N)c(C#N)c2nc(C#N)c(C#N)nc21 620 nM, CN1c2ccccc2-c2nc3ccccc3n2C1c1ccco1 (stereo unspecified) 3400 nM, Cn1c(=O)c2c(nc(N3CCCCCC3)n2CC(O)COc2ccc(Cl)cc2)n(C)c1=O (stereo unspecified) 49 nM
